Screening data (PubChem BioAssay)
Most compounds without a hit are left out; they make up all but 4.3% or so of the library.
esBAF inh = blocks esBAF chromatin remodeling in mouse ES cells; Bmi1-luciferase knock-in reporter, 24 h; 100% = twice the neutral-well signal; reporter increase, % at 12.5 µM; 2% of 350,000 active; in the data active means activation above about 40%;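 further: 0% = median of the plate's neutral control wells and 100% = double that signal; a rise in the Bmi1 reporter signal indicates esBAF inhibition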
SMARCA2 activ = activators of SMARCA2 function | MG213 cells, MMTV-luciferase reporter, dexamethasone, overnight | activation, % at 9.1 µM | 1% of 370,000 active | AID 652017; in the data active means activation above about 7.8%;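 further: 0% = vehicle wells and 100% = reference activator wells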
HSF-1 act = increases HSF-1 driven luciferase reporter signal. NIH3T3-HGL HSF-1 luciferase reporter, MG132, 8 h; 100% = twice DMSO control signal. activation, % at 9 µM. 1.7% of 300,000 active;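 active means mean replicate activation of at least 50% with a set share of replicates each reaching 50%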;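 further: 0% = median of the neutral control wells and 100% = twice that signal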
Wnt bcat act = activators of Wnt/beta-catenin signaling; Wnt/beta-catenin reporter cell assay, activator, plate reader; activation, % at 9.35 µM; AID 743398; 1.2% of 300,000 active; in the data active means activation above about 30%, passing the limit was not always enough;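 further: 0% = neutral control wells and 100% = positive control wells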
HSF1 inhib = HSF1 inhibition | NIH3T3-HGL HSE-luciferase, MG132-induced, luminescence 8 h; stronger effect = lower value | activity change, negative = inhibition, % at 7.5 µM (by protocol) | 0.77% of 300,000 active | AID 2098;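 active means more than half of replicate wells show activity change below -50%, luminescence cut by over half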;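 further: luciferase reports HSF-1 transcriptional activity via heat shock element; 0% = median of DMSO wells and -100% = zero luminescence signal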
MITF act = increases MITF-driven TRPM1 promoter luciferase signal | 0.75% of 300,000 active | activation, % at 12.5 µM | SK-MEL-5 TRPM1-promoter luciferase, 24 h; % of positive control, neutral wells = 0;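 active means mean activation of at least 80% with every replicate also reaching 80%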;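 further: 0% = neutral control wells and 100% = parthenolide positive control wells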
The depositor's hits bear a star.

Screening NS(=O)(=O)c1ccc(CCNCC#Cc2ccccc2)cc1 returned esBAF inh -10, SMARCA2 activ 0, HSF-1 act -76, Wnt bcat act -2 and HSF1 inhib -71*.
For Fc1ccccc1CSc1nc2ncc(Br)cc2[nH]1 the results were SMARCA2 activ 7, HSF-1 act 19, HSF1 inhib 20 and MITF act 33.
CCCNC(=O)N(C)C[C@@H]1Oc2cc(C#CC3CC3)ccc2S(=O)(=O)N([C@@H](C)CO)C[C@H]1C was read as esBAF inh -1.
`Nc1ncn([C@@H]2O[C@H](CO)[C@@H](O)[C@H]2O)c(=O)n1` gave esBAF inh 67*, SMARCA2 activ 0, HSF-1 act 17, Wnt bcat act -11, HSF1 inhib 13 and MITF act -77.
Screening COc1ccc(/C=C/C(=O)c2ccc(O)cc2)cc1 returned esBAF inh 17, SMARCA2 activ 3, HSF-1 act 27, Wnt bcat act 1, HSF1 inhib 15 and MITF act 47.
`CCCCOC(=O)Nc1ccc(C)c(Cl)c1` gave esBAF inh 57*, SMARCA2 activ 4, HSF-1 act 40, Wnt bcat act -3, HSF1 inhib 20 and MITF act 60.
For Cn1nnc(NC(=O)c2ccc3ccccc3c2)n1 the results were esBAF inh 6, SMARCA2 activ 4, HSF-1 act 13, HSF1 inhib -3 and MITF act 31.
Screening CCOc1cc(C(=O)O/N=C(\N)c2ccccn2)cc(OCC)c1OCC returned esBAF inh 12, SMARCA2 activ -1, HSF-1 act -8, Wnt bcat act 1, HSF1 inhib 7 and MITF act -3.
CCCNC(=O)Nc1ccc2c(c1)OC[C@@H](C)N(C(=O)C1CCCCC1)C[C@@H](C)[C@H](OC)CN(C)C2=O was read as esBAF inh 0.
COc1cccc(-c2ccc3c(c2)[C@@H]2[C@@H](CCN2Cc2ccccc2OC)[C@@H](CO)N3)c1 was read as esBAF inh 1.
For O=C(Nc1ccc(C(=O)c2ccccc2)cc1)c1ccccc1 the results were esBAF inh 61*, SMARCA2 activ 1, HSF-1 act 49, Wnt bcat act 51*, HSF1 inhib 22 and MITF act 127*.
Screening Cc1cc(C)n2c(Nc3ccc4c(c3)OCCO4)c(C(C)C)nc2n1 returned SMARCA2 activ 0 and Wnt bcat act 12.
`CCCN1C(=O)S/C(=C/c2ccc(N3CCOCC3)o2)C1=O` gave esBAF inh inconclusive, SMARCA2 activ 1, HSF-1 act 22, Wnt bcat act 4 and HSF1 inhib 28.
`COC(=O)c1ccc(CN2CCN(C3CCCCC3)C(CCO)C2)cc1` (stereo not given) gave esBAF inh -7, SMARCA2 activ -1, HSF-1 act -72, Wnt bcat act 4, HSF1 inhib -64* and MITF act 5.
For CCSc1cc(N2CCCC2)nc(-c2ccc(Cl)cc2)n1 the results were esBAF inh 1, SMARCA2 activ 0, Wnt bcat act -1 and MITF act 0.
Screening Nn1c(SCc2ccccc2F)nnc1-c1ccccn1 returned SMARCA2 activ 6, HSF-1 act 38, Wnt bcat act 41* and HSF1 inhib 22.
Screening CCCN(C)C[C@H]1Oc2cc(C#Cc3ccccn3)ccc2S(=O)(=O)N([C@H](C)CO)C[C@H]1C returned esBAF inh 5.
For Cc1ccc(NC(=O)N2CCN(C(=O)c3ccco3)CC2)cc1Cl the results were esBAF inh 6, SMARCA2 activ -2, HSF-1 act -21, Wnt bcat act 2, HSF1 inhib -9 and MITF act 9.
`CN(C)Cc1cc(C(C)(C)C)cc(C(C)(C)C)c1O` gave SMARCA2 activ -1, HSF-1 act -18, Wnt bcat act 0, HSF1 inhib -8 and MITF act 3.
COCC#Cc1cnc2c(c1)C(=O)N([C@@H](C)CO)C[C@H](C)[C@H](CN(C)Cc1ccc(-c3ccccc3)cc1)O2 was read as esBAF inh -6.
COc1cccc2sc(N(C)c3ccccc3)nc12 was read as esBAF inh 14, SMARCA2 activ 3, HSF-1 act 64*, Wnt bcat act 65*, HSF1 inhib 19 and MITF act 57.
CCOc1ccc(OCc2ccc(C(=O)OCc3ccccn3)o2)cc1 was read as SMARCA2 activ 2, HSF-1 act -15, Wnt bcat act 33*, HSF1 inhib -6 and MITF act 5.
For C[C@H](CO)N1C[C@H](C)[C@@H](CN(C)Cc2ccc(Cl)c(Cl)c2)Oc2ccc(NC(=O)c3ccncc3)cc2C1=O the results were esBAF inh 1.
Screening OC(Cc1nc2ccccc2[nH]1)c1ccccc1Cl (stereo not given) returned esBAF inh 55*, SMARCA2 activ 4, HSF-1 act inconclusive, Wnt bcat act -1, HSF1 inhib 35 and MITF act 53.
`CC(=O)c1cnn(-c2ccccc2)c1C` gave esBAF inh 0, SMARCA2 activ -1, HSF-1 act -4, Wnt bcat act -1, HSF1 inhib 0 and MITF act -2.
Screening O=C(COc1ccccc1)Nc1nc2ccccc2[nH]1 returned esBAF inh 49*, SMARCA2 activ 7.8*, HSF-1 act 35, Wnt bcat act inconclusive, HSF1 inhib 4 and MITF act 51.
`O=C(Nc1ccc(N=Nc2ccccc2)cc1)c1ccccc1Cl` gave SMARCA2 activ 4, HSF-1 act 72*, HSF1 inhib 32 and MITF act 121*.
O=C(Nc1ccccc1F)c1ccc2sc([C@@H]3O[C@H](CO)[C@H](O)[C@H](O)[C@H]3O)nc2c1 was read as esBAF inh 28, SMARCA2 activ 1 and Wnt bcat act 18.
For Clc1cccc(/C=N/Nc2nnc(Cl)c3ccccc23)c1 the results were esBAF inh inconclusive, SMARCA2 activ 0, HSF-1 act 57*, HSF1 inhib 50 and MITF act 30.
`CN(CCCN1CCOCC1)C(=O)c1cc(COc2cccc(C(F)(F)F)c2)on1` gave esBAF inh -2, SMARCA2 activ 0, HSF-1 act -15, Wnt bcat act -1, HSF1 inhib -3 and MITF act -8.
`COC(=O)[C@@H]1[C@@H](CO)[C@@H]2Cn3c(ccc(-c4ccccc4)c3=O)[C@@H]2N1CC1CCCCC1` gave esBAF inh 4.
For COc1cccc(NC(=O)c2ccc(NC(=O)C(C)(C)C)cc2)c1 the results were esBAF inh 66*, SMARCA2 activ 0, HSF-1 act 46, Wnt bcat act 13, HSF1 inhib 18 and MITF act 72.
Screening CC(=O)N1CCc2cc([N+](=O)[O-])ccc21 returned esBAF inh -7, SMARCA2 activ 4, Wnt bcat act 2 and MITF act 1.
